Results reported in the OligoGym collection.

molecular target: SLC22A8; test: pooled miR-30 sensor sort-seq; sequence = guide strand; details: shRNA
Further: reference of the scale not given here.

Sequence | sensor-assay potency score (higher = more potent)
TTTCCAGACAAGACCAACCAGC | -0.636
TTGCACACCAAGTCCCACTCTG | 0.471
TATAGTAGGCAAAACCGGTAGC | 0.235
TAATTCACTTGTGTAGAGGAAG | -0.618
AACTATAGTAGGCAAAACCGGT | -1.07
TTCACTTGTGTAGAGGAAGAGG | -0.683
TTTGTTGGAGTTGCACACCAAG | -1.22
TTCCACATTCAAGATGACGGTG | -0.373
TTGAAGACAGCCACCCGCCGGA | -0.0956
TTCTTCCACACCCATAGCCAAA | -1.71
TCTGTCACAATGGAGTCCTTGG | -1.04
TTGAGTTTGAGCTCCTCCAAGC | -1.05

molecular target: SLC23A2; test: as above; details: shRNA

Sequence | sensor-assay potency score (higher = more potent)
TATGCCATCAAGAACACAGGAG | 0.397
TATGGAACCTTAAACCACGGGG | -0.198
TTCTTGGATTTATAAATCGGGA | -1.08
TTCTGTTGAACTTCCAGCCTCC | 0.654
TATAAATCATGTCTGATCGCTG | 0.473
TTCCGTAGTGTAGATCGCCATG | -1.38
TAAATCAATGAACTGCAGGTTA | 0.267
TTCAACACTTGATCGATTCCTG | 0.272
TTCTGTCTGAGGTAACTTGGAA | -0.6
TAAATCATGTCTGATCGCTGGG | 0.763
TTGTCTGTAGCAAAGTAGTGAT | -0.911
TAATACTAGGAATATTGTCAGC | -0.987

molecular target: SLC25A18; test: as above; details: shRNA

Sequence | sensor-assay potency score (higher = more potent)
TTGAGGTAGCACTACAACGCAG | -1.18
TTTCAGAACATCTAGAGGCGTC | 0.0336
TTAAGGTTGGCAAACAGTGGGA | -0.285
TTCGAGTTTTCAGAACATCTAG | -0.224
TTGGTCTCAAACTAGGTGCTGA | -0.0245
TCGAGTTTTCAGAACATCTAGA | -0.0433
TAAAATACAGAAACAACCCTTC | 0.73
TTCTATTGTGACTACCTGTTAA | -0.81
TTAAAATACAGAAACAACCCTT | 0.611
TGAGGTAGCACTACAACGCAGA | -0.364
TCAAACTAGGTGCTGACTCTGA | -0.384
TTAACAATGCTAAATCCTCAAG | -1.35
